The list is not random: actives were taken first. Their share in the collection is about 6.8%.
Autofluor 339 = intrinsic fluorescence of library compounds, ex339/em460 – biochemical, MLSMR library, data from DPM-DC assay, artefact control, profiling panel. compound autofluorescence, ex339/em460 nm, NADH buffer; stronger effect = higher value; 1 = no-compound wells, NADH background. fluorescence fold increase at 10 µM. actives 5.5% (n = 65,000). AID 709;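 active means at 10 µM, mean starting fluorescence two-fold or more over control wells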;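 further: signal is the first read of a kinetic run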
DPM-DC inhibit = S. pneumoniae DPM-DC inhibition. purified DPM-DC, PK/LDH coupled NADH fluorescence. AID 556. actives 0.49% (n = 65,000). calls only at 10 µM;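 active means the 320 compounds with the highest percent inhibition in the single-dose primary screen, excluding strongly autofluorescent ones, cut at about 32% in these data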;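 further: kinetic rate of NADH fluorescence loss reporting ADP formed by the decarboxylase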
PMK inhibit = S. pneumoniae PMK inhibition. purified PMK, PK/LDH-coupled NADH absorbance 340 nm. actives 0.49% (n = 65,000). inhibition, % at 10 µM;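 active means top-ranked compounds by inhibition in the single 10 µM screen, taking a fixed number of the strongest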;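 further: 0% = full reaction with DMSO carrier and 100% = background rate without enzyme reaction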
NADH enzymes = blocks coupling enzymes of NAD/NADH assays; IC50, µM (top dose mostly 10 µM), for the others: at the top dose inhibition; AID 774; coupled PK/LDH NADH assays, four targets; actives 0.02% (n = 65,000);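 active means single-dose screening hits from any of four coupled enzyme assays that gave an IC50 when retested across doses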;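 further: the DPM-DC format reads NADH fluorescence rather than 340 nm absorbance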
MK inhibit = blocks S. pneumoniae mevalonate kinase. inhibition, % at 10 µM. purified MK, PK/LDH-coupled NADH absorbance 340 nm. actives 0.48% (n = 65,000);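 active means ranked among the strongest by inhibition in the single 10 µM screen, a fixed top-ranked set picked for dose follow-up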
Abs 340nm = absorbance at 340 nm. compound absorbance at 340 nm, fold over control. fold change at 10 µM. 65,000 tested, under 10 active. AID 708;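 active means at 10 µM dose, initial 340 nm absorbance at least 2 fold that of control wells; inactive means change under 2 fold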;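 further: initial absorbance extrapolated from kinetic A340 decline of NADH oxidation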
* marks the source's active call; other numbers are inactive results; i = inactive; · = no result shown; + = active, no number; [ ] = dose if it differs, or a comment.

SMILES	Autofluor 339	DPM-DC inhibit	PMK inhibit	NADH enzymes	MK inhibit	Abs 340nm
CCn1cc(C(=O)Nc2nncs2)c(=O)c2cc(F)c(N3CCN(C(=O)c4ccco4)CC3)cc21	2.35*	i	19.0	15.0%	5.0	1.01
NC(=O)c1cc2ccc(O)cc2oc1=Nc1ccccc1	1.89	i	8.0	9.0%	7.0	1.07
c1ccc(-c2nc(-c3ccco3)cs2)nc1	2.1*	·	17.0	13.0%	9.0	1.05
Cc1cccc(-n2nnnc2SCC(=O)c2cc(C)n(Cc3ccco3)c2C)c1	1.04	i	3.0	2.0%	3.0	1.03
COc1ccc(N2CCN(C(c3ccccc3)c3nnnn3Cc3ccc(F)cc3)CC2)cc1 (centres undefined)	1.03	i	11.0	4.0%	0.0	0.99
Cc1[nH]c2ccc(Br)cc2c(=O)c1CN1CCCCC1	1.07	i	8.0	4.0%	4.0	1.07
O=C(Nc1ccc(Cl)cc1)N1CCC(c2nc(-c3ccc(F)cc3)no2)CC1	1.13	i	11.0	4.0%	0.0	1.01
COc1cc2c(cc1NCc1ccccn1)oc1ccccc12	2.35*	·	4.0	3.0%	4.0	1.02
CC(=O)c1ccc(OCC(O)CN2CCN(c3ccccn3)CC2)cc1 (centres undefined)	1.06	i	3.0	3.0%	6.0	1.02
O=C(NCc1cccs1)C1CC(=O)N(c2ccc(F)cc2)C1 (centres undefined)	1.15	i	13.0	7.0%	8.0	0.96
Cc1ccc2c(CSc3nc4ccccc4c(=O)n3CCCO)cc(=O)oc2c1	1.02	i	13.0	4.0%	0.0	1.04
COc1ccc(OC)c(S(=O)(=O)Nc2ccc(O)c(Sc3ncn[nH]3)c2)c1	1.11	i	3.0	5.0%	11.0	1.04
Nc1nonc1C(=O)NCCNC(=O)c1cccs1	1.15	i	0.0	0.0%	1.0	1.02
COCCn1c(=NC(=O)c2ccc3c(c2)OCO3)c(C#N)cc2c(=O)n3cccc(C)c3nc21	1.33	i	9.0	3.0%	0.0	1.08
CCOC(=O)c1cc(-c2ccc3c(c2)OCCO3)nc2c1c(C)nn2CCC#N	4.9*	·	11.0	6.0%	0.0	1.05
CCn1cc(C(=O)NCc2ccco2)c(=O)c2cc(F)c(N3CCN(C(=O)c4ccco4)CC3)cc21	2.38*	+[fluoresces]	10.0	4.0%	3.0	1.01
Cc1cc(C(=O)OCCO)c(C#N)c(N)n1	2.93*	·	5.0	2.0%	6.0	1.01
O=c1[nH]cnc2nc(-c3ccccc3)c(-c3ccccc3)nc12	5.12*	·	21.0	15.0%	8.0	1.05
Clc1ccc(-n2nnnc2SCc2c(-c3ccccc3)nc3sccn23)cc1	1.1	i	3.0	1.0%	0.0	1.03
Cc1ccc(CN(c2ccc(C(=O)N3CCCC3)cc2)S(C)(=O)=O)cc1	1.11	i	0.0	3.0%	10.0	1.02
Cc1cc(F)ccc1S(=O)(=O)Nc1ccccc1C(=O)Nc1ncn[nH]1	2.27*	·	0.0	5.0%	9.0	1.04
c1ccc2sc(-c3ccc4c(c3)OCO4)nc2c1	2.12*	·	15.0	12.0%	8.0	1.09
O=C(Nc1ccon1)c1cc(-c2ccccc2)nc2ccccc12	1.19	i	10.0	3.0%	10.0	1.01
CCc1ccc2[nH]c(=O)c(CN(Cc3ccccc3OC)Cc3nnnn3Cc3ccco3)cc2c1	1.23	i	1.0	2.0%	4.0	1.04
O=C(NCc1ccco1)c1cc2ccc(O)cc2oc1=O	3.83*	·	8.0	9.0%	9.0	1.08
SMILES	Autofluor 339	DPM-DC inhibit	PMK inhibit	NADH enzymes	MK inhibit	Abs 340nm
COc1ccc2nc(NC(=O)C3CCCN3S(=O)(=O)c3ccc(C)cc3)sc2c1 (centres undefined)	1.1	i	16.0	8.0%	8.0	1.03
N#Cc1nc(-c2ccc(OCc3ccccc3)cc2)oc1N1CCC(C(N)=O)CC1	3.96*	·	11.0	9.0%	7.0	1.09
O=C1CCCC2=C1C(c1ccncc1)c1c(nc(SCc3ccccc3)[nH]c1=O)N2 (centres undefined)	2.19*	·	0.0	5.0%	10.0	1.1
O=c1oc2cc(OCc3nn[nH]n3)ccc2c2c1CCCC2	3.8*	·	3.0	2.0%	0.0	1.11
Cc1ccc2oc(=O)c3cnn(CC(=O)NC4CCN(Cc5ccccc5)CC4)c3c2c1	0.95	+	5.0	14.0%	3.0	1.03
O=C(CN1c2cccc3cccc(c23)S1(=O)=O)NCc1ccc2c(c1)OCO2	1.82	i	2.0	7.0%	2.0	1.09
Cc1nn2c(N3CCCC3)cc(C(C)C)nc2c1-c1ccccc1	2.14*	i	6.0	5.0%	6.0	1

Screening data from PubChem BioAssay.
